From PubChem BioAssay
In the library only some 1.2% were active in any assay of this set; here they are far more common.
TcdB GH inh – inhibitors of Clostridioides difficile toxin B glycohydrolase; P18177; TcdB glycohydrolase enzymatic assay, plate reader; inhibition, % at 9.99 µM; 0.24% of 350,000 active; AID 652162; in the data active means inhibition above about 10%
Target sequence (P18177 whole entry, looked up): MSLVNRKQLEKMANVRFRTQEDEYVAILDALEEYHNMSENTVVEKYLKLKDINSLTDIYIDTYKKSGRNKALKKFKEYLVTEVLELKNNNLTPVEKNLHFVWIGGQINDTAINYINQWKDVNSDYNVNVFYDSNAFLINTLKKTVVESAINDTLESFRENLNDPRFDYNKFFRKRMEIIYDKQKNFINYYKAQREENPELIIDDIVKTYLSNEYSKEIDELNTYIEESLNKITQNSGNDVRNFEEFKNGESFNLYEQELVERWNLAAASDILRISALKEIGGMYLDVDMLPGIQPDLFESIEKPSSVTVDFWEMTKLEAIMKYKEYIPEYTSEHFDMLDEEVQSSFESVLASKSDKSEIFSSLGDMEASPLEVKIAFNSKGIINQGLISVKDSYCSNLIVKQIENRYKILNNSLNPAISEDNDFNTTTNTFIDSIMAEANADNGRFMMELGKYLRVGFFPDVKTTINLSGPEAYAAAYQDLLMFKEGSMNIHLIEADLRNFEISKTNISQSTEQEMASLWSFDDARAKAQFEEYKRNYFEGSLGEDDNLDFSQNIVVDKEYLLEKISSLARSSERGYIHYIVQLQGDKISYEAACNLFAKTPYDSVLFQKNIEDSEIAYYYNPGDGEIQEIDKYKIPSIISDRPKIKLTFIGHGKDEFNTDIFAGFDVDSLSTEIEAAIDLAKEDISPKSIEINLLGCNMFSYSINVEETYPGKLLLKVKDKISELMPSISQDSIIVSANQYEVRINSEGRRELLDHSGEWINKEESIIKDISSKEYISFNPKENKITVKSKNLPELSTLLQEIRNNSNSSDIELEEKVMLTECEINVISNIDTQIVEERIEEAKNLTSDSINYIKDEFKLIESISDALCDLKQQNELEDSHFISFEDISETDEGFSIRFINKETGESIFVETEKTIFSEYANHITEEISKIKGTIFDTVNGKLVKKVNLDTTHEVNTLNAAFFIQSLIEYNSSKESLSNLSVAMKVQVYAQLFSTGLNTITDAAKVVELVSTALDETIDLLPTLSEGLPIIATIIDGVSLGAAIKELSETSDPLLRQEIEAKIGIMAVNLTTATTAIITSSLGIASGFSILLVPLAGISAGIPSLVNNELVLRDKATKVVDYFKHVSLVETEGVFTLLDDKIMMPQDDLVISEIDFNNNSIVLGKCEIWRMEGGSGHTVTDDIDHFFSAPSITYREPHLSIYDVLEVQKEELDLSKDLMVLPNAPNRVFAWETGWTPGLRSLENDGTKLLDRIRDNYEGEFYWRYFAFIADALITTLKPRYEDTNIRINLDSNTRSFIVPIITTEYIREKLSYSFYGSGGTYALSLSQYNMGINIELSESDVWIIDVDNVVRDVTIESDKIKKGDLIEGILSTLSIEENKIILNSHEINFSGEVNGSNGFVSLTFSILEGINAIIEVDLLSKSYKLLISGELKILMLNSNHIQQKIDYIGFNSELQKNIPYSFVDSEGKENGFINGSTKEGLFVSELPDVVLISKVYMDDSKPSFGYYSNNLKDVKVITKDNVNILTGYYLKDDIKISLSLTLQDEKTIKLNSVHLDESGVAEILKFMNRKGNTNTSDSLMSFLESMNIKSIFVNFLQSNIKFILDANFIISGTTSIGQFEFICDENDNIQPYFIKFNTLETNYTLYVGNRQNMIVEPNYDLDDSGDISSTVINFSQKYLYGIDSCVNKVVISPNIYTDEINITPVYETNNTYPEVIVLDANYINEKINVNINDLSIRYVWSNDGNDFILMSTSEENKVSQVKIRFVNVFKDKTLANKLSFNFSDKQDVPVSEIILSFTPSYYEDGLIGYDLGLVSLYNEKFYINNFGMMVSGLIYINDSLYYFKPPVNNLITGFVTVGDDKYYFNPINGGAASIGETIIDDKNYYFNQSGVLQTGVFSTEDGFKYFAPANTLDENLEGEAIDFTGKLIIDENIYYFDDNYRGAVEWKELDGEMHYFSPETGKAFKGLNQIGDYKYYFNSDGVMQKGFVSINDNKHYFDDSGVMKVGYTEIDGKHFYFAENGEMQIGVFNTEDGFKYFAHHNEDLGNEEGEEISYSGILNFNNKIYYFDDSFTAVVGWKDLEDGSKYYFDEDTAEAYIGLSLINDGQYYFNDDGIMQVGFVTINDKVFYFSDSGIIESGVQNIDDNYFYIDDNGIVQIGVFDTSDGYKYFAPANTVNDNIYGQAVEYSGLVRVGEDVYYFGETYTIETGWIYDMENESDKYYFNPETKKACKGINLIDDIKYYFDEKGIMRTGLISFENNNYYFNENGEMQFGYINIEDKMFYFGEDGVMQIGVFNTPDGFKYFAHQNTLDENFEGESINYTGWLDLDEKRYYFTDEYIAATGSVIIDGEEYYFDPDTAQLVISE
Sa ugtP lethal – kills S. aureus RN4220 lacking UgtP; S. aureus RN4220 ugtP deletion, OD600 growth, 16 h; growth inhibition, % (no concentration beside the values); 0.54% of 330,000 active; in the data active means growth inhibition above about 68%;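 further: plate controls were untreated wells for no effect and antibiotic for full effect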
Sa RN4220 lethal – S. aureus RN4220 growth inhibition. AID 1259311. inhibition, % (concentration not given with the values). 0.33% of 330,000 active. OD600, 16 h; in the data active means inhibition above about 85%;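 further: plate controls were untreated cells for no effect and reference antibiotic for full effect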
PfHsp40 rescue – rescue of PfHsp40-mediated yeast toxicity; growth rescue, % at 12.5 µM; S. cerevisiae expressing PfHsp40, growth rescue, ATP luminescence; 0.68% of 340,000 active; in the data active means growth rescue above about 28%, passing the limit was not always enough; inconclusive means no clear call, values can overlap the other calls;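 further: yeast W303a lacking pdr1 and pdr3 grown in galactose medium; growth measured after three days at 30 °C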
PrP UTR inh – inhibition of PrP 5' UTR reporter expression; cell-based PrP 5' UTR mRNA reporter, plate reader; inhibition, % (test concentration not listed); 0.35% of 340,000 active; in the data active means inhibition above about 52%; further: 0 = median of the neutral control wells
Active calls of the source: *; ? = inconclusive; . = not tested or not shown; ! = not confirmed by another sample.

SMILES	TcdB GH inh	Sa ugtP lethal	Sa RN4220 lethal	PfHsp40 rescue	PrP UTR inh
O=C1c2ccccc2NC(c2ccc(-c3cccc(F)c3)o2)N1O (stereo not drawn)	1	-30	11	109*	-57
N#CC1C(=N)Cc2ccccc2-c2ccccc21 (stereo not drawn)	1	5	7	39*	-5
CCCNC(=O)N[C@H]1CC[C@@H](CCn2cc(C3CC3)nn2)O[C@@H]1CO	0	.	.	.	.
O=C1OCC(CO)(CO)N=C1NNc1ccc(Cl)c(Cl)c1	-25	2	0	305*	-4
CCOC(=O)C(=O)NNc1ccc(Cl)cc1	47*	0	0	1	-20
O=C(C[C@H]1CC[C@H]2[C@@H](COC[C@@H](O)CN2Cc2ccc(Cl)cc2)O1)NCc1cccc(F)c1	-2	.	.	.	.
O=C(NNC(=O)c1cc(F)c(F)cc1Cl)c1ccc(NS(=O)(=O)c2cccs2)cc1	0	-2	1	1	.
CC(=NNC(=S)N1CC2CCC(CC2)C1)c1nccs1	1	.	.	126*	12
O=C(C[C@H]1CC[C@@H]2[C@H](COC[C@@H](O)CN2C(=O)c2ccncc2)O1)NCc1cccc(F)c1	0	.	.	.	.
C=CCn1c(=O)c(C(=O)NCc2ccc(Cl)cc2)c(O)c2ccccc21	1	50	11	1	-9
C[C@@]12C(=O)Nc3cc(Cl)ccc3C(=O)N1C1c3cc(Br)ccc3OCC1C2c1ccccc1 (stereo partly drawn)	.	-17	-13	.	.
Nn1c(SCc2ccc(F)cc2)nnc1-c1ccccn1	0	0	5	.	.
OCCCCC#Cc1c(-c2ccsc2)sc2ccccc12	1	.	.	?	-12
CC(=NN1C(C)CCCC1C)c1ccccc1O (stereo not drawn)	.	7	2	.	.
O=C1c2ccccc2CN1CCNC(=S)NC1CCCCC1	1	6	15	0	68*
CSCc1cc(N(C)c2ccccc2)nc(-c2ccccn2)n1	1	.	.	111*	-5
NC(=NOC(=O)c1ccc(F)cc1)c1cccc([N+](=O)[O-])c1	.	7	5	.	.
O=C(N/N=C/c1coc2ccccc2c1=O)c1cc(Br)ccc1O	3	.	.	89*	-16
O=C(CCN1C(=O)c2ccccc2S1(=O)=O)Nc1ccc2c(c1)OCCO2	1	1	-4	0	-23
COc1ccc(-n2ncc(S(=O)(=O)c3ccccc3)c2-c2ccc(Cl)cc2)cc1	.	13	16	1	-17
O=C(N[C@H]1CC[C@@H](CCNC(=O)C2CCCCC2)O[C@H]1CO)c1ccncc1	0	.	.	.	.
CCCCn1c(=O)c(C(=O)Nc2ccccc2C)c(O)c2ccccc21	.	16	5	0	-10
COc1ccc(SCC(=O)c2cc(C)c(OC(=S)N(C)C)c(C)c2)cc1	.	27	5	1	-36
O=C(c1ccc(CS(=O)Cc2ccc(Cl)cc2)o1)N1CCN(c2ccccc2F)CC1 (stereo not drawn)	-2	99*	-10	0	0
COc1cccc(C2=CC(c3cc(OC)ccc3OC)n3nnnc3N2)c1 (stereo not drawn)	.	3	9	3	-24
SMILES	TcdB GH inh	Sa ugtP lethal	Sa RN4220 lethal	PfHsp40 rescue	PrP UTR inh
O=C(O)c1cc[c]([Hg][Cl])cc1	.	.	.	575*	-13
O=[N+]([O-])c1cccc(-c2cc(-c3cc(Br)ccc3O)[nH]n2)c1	1	21	16	285*	-23
O=C(Nc1ccc2c(c1)OCCO2)c1cc2ccccc2o1	10*	-2	5	1	-8
COc1ccc(-c2sc3ccccc3c2/C=C/c2ccc(OC)c(OC)c2)cc1	0	.	.	-1	-15
CCCCCCCCCCCCCCCC[n+]1ccc(C(N)=O)cc1	.	100*	100*	?	-12
Cc1ccc(S(=O)(=O)N(C)C[C@H]2Oc3ccc(NC(=O)NC(C)C)cc3CC(=O)N([C@H](C)CO)C[C@@H]2C)cc1	0	.	.	.	.
CNc1ccc(Br)cc(C(=O)/C=C/c2ccc(OC)cc2OC)c1=O	.	98*	-7	0	-9
Cc1ccc(NS(=O)(=O)c2ccc(C(=O)N3CCCC(C(F)(F)F)C3)cc2)cc1 (stereo not drawn)	0	-9	8	51*	-24
O=[N+]([O-])c1ccc(Cl)c2cccnc12	-1	-3	2	0	-18
Cc1cc(NC(=O)Nc2cccc(Cl)c2)n(-c2ccccn2)n1	1	-8	-16	101*	-10
COc1cccc(-c2cc(C(F)(F)F)nc(N3CCC(C)CC3)n2)c1	.	94*	-2	-2	-7
CSc1cccc(NC(=O)/C=C/c2cccc(Cl)c2)c1	0	-18	14	245*	-53
C[C@@H]1CN([C@@H](C)CO)S(=O)(=O)c2ccc(Br)cc2O[C@H]1CN(C)S(=O)(=O)c1ccc(F)cc1	1	.	.	.	.
CCN1C(=O)C2C(c3ccc(-c4ccc(OC)cc4)cc3)N3CCCC[C@@]3(C(=O)OC)C2C1=O (stereo partly drawn)	.	1	3	.	.
CCOC(=O)c1c(-c2ccccc2)nc2ccc(C)cn12	.	-2	9	207*	-60
COc1ccc(-c2oc3c4c(cc(OC)c3c(=O)c2CC=C(C)C)OC(C)(C)C=C4)c(OC)c1	.	7	-2	.	.
CCCCCn1c(=O)c(C(=O)Nc2ccccc2Cl)c(O)c2ccccc21	1	23	5	0	-31
COc1cnc(-c2ccccn2)nc1Sc1ccc(F)cc1	3	-3	6	37*	-15
Cc1c(C)c2cccnc2c2ncccc12	.	74	93*	76*	59*
CC[C@@H]1CCC[C@@H](O)[C@@H](C)C(=O)O[C@H](C)[C@@H](C)C/C=C(C)/C(OC)=C\C(=O)N(C)C([C@@H](C)CC)C(=O)N(C)[C@@H](C(C)C)C(=O)N(C)[C@@H](COC)C(=O)N2CCC[C@H]2C(=O)N(C)[C@@H](C(C)C)C(=O)N2CCC[C@H]2C(=O)O1 (stereo partly drawn)	4	.	.	.	.
Oc1c(C(c2ccccc2)N2CCOCC2)ccc2ccccc12 (stereo not drawn)	1	87*	25	5	-13
CCn1cc(C(=O)O)c(=O)c2cc(F)c(N3CCN(C(=S)NC(=O)c4ccccc4F)CC3)cc21	1	99*	99*	0	-30
COc1cc2cnc(CCOC3CCCCO3)cc2cc1OC (stereo not drawn)	.	-2	3	.	.
COC(=O)[C@@]12CCCCN1C(c1ccc(-c3ccc(F)cc3)c(OC)c1)C1C(=O)N(C)C(=O)C12 (stereo partly drawn)	.	12	30	.	.
CN(C)P1(N(C)C)=Nc2c(c(N)nn2C)C(c2ccccc2)=N1	2	12	5	39*!	-23
SMILES	TcdB GH inh	Sa ugtP lethal	Sa RN4220 lethal	PfHsp40 rescue	PrP UTR inh
CCC(C)(C)c1ccc(OCCCC[n+]2ccc(C)cc2)c(C(C)(C)CC)c1	.	100*	100*	.	.
COc1ccc(CNC(=O)COC(=O)c2c[nH]c(=O)[nH]c2=O)cc1OC	.	-1	3	34*	-22
CNC(=O)N(O)C1N(N=Cc2ccccc2O)C(=S)SC1(C)C (stereo not drawn)	.	-2	6	.	.
COC(=O)C[C@@H]1C[C@H]2c3cc(NC(=O)c4cccnc4)ccc3O[C@H]2[C@H](CO)O1	-1	.	.	.	.
COc1ccc(NC(=O)N[C@@H]2CC[C@H](CCn3cc(C4(O)CCCC4)nn3)O[C@H]2CO)cc1	0	.	.	.	.
COc1ccc(OCC(=O)NNC(=S)NC(=O)C2CCCCC2)cc1	0	.	.	346*	0
CCc1ccc(S(=O)(=O)/N=C2/C=C(Sc3ncn[nH]3)C(=O)c3ccccc32)cc1	.	.	.	179*	-18
